# High-throughput results deposited in PubChem by National Center for Advancing Translational Sciences (NCATS).
# HP1b binding inh – inhibitors of HP1-beta chromodomain binding to methylated histone tails; P83916; AlphaScreen HP1-beta / biotin-H3K9me3 peptide binding; Potency, µM (titrated, usually from 114 µM), for inactives: top-dose activity change, negative = inhibition, usual class: inhibitors; 0.56% of 390,000 active; further: nearly all actives have a fitted effect of over 70% in size
#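 AlphaScreen: HP1-beta (50 nM) preformed 30 min with biotin-H3(1-18)K9me3 peptide (50 nM) in PBS pH 7.4, 0.01% Tween-20. Compound added for 30 min at RT, then streptavidin donor/nickel chelate acceptor beads (10 ug/mL) for 30 min.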
# JMJD2A Tudor – JMJD2A Tudor domain (human) inhibition; 4.4% of 390,000 active; AlphaScreen JMJD2A-Tudor / H3K4me3 peptide binding; O75164; AID 504339; Potency, µM (titrated, usually from 114 µM), inactives show at the top dose activity change, negative = inhibition, most hits filed as inhibitors; further: on the % scale 0 is the no-effect control and ±100 the full control effect; nearly all actives have a fitted effect of over 50% in size
# Target sequence (O75164 whole entry, looked up, the tested form may be a part): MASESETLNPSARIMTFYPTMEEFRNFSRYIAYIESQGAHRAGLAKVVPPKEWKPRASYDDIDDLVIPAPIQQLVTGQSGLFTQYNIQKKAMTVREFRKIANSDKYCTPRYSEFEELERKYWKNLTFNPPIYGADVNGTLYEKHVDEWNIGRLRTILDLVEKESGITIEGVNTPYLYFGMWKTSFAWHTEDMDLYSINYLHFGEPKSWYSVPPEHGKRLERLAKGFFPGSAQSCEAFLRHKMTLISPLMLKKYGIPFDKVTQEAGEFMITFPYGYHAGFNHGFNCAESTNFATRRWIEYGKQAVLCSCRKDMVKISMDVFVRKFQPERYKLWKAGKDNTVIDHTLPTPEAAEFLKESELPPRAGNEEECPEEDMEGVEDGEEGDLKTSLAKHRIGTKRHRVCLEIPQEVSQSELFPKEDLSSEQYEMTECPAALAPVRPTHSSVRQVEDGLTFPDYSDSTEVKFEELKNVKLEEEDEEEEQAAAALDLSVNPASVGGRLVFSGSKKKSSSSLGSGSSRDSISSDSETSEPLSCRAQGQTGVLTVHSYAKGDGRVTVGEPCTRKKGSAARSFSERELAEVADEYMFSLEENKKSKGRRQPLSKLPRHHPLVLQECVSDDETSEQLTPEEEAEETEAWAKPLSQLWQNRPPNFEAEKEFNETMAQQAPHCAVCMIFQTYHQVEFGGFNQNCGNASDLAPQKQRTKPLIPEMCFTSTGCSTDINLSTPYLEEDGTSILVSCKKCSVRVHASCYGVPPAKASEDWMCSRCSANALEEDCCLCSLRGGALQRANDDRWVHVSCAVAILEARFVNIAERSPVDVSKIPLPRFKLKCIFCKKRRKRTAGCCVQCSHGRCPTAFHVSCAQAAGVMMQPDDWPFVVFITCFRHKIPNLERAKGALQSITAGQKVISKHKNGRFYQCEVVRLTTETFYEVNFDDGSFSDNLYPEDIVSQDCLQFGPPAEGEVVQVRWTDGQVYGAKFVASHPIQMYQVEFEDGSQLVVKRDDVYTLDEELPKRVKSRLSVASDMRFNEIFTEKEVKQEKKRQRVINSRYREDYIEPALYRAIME
# L3MBTL1 block – inhibitors of human L3MBTL1; AlphaScreen L3MBTL1–H3K9me1 peptide binding; Potency, µM (titrated, usually from 57.1 µM), for the others: top-dose activity, negative = inhibition, actives largely listed as inhibitors; Q9Y468; 0.66% of 230,000 active; further: on the % scale 0 is the no-effect control and ±100 the full control effect; nearly all actives have a fitted effect of over 60% in size
#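 AlphaScreen proximity signal between nickel-chelate acceptor and streptavidin donor beads (final 10 ug/mL) reports binding of 50 nM L3MBTL1 to 75 nM biotin-H3 K9me1 peptide; complex incubated with compounds 30 min at room temperature; cefsulodin titration as control.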
# G9a inh – G9a (human) methyltransferase inhibition. Potency, µM (doses to about 102 µM), for inactives: at the highest dose activity, negative = inhibition, most hits filed as inhibitors. AID 504332. 8.8% of 350,000 active. Q96KQ7. G9a H3K9 monomethylation, AlphaScreen, 2 h; further: on the % scale 0 is the no-effect control and ±100 the full control effect; nearly all actives have a fitted effect of over 75% in size
#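 Signal arises when biotinylated H3K9 peptide, once monomethylated, bridges streptavidin donor and antibody-captured acceptor beads. Enzyme at 20 nM was preincubated 15 min with test compounds; peptide 500 nM and SAM 20 uM then reacted for 2 h.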
# Sfp PPTase inh – Sfp phosphopantetheinyl transferase inhibition. Q9F4F7. Potency, µM, inactives show largest response in the series, negative = inhibition, actives largely listed as inhibitors. Biochemical Sfp PPTase activity, qHTS. 3.5% of 310,000 active;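 further: the enzyme is Sfp with the accession as filed and its product quenches rhodamine fluorescence; 0% = enzyme reaction without inhibitor and -100% = no enzyme wells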
#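 Fluorescence-quenching assay: 15 nM Sfp-PPTase preincubated 15 min at room temperature with compound, then 5 uM rhodamine-CoA and 12.5 uM BHQ-2-labelled YbbR peptide added. Fluorescence (ex 525/em 598 nm) read at start and after 30 min; difference gives rate.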
# BAZ2B block – blocks human BAZ2B; AID 504333; AlphaScreen BAZ2B-H3K14Ac peptide displacement; 4.4% of 360,000 active; Potency, µM (top dose mostly 114 µM), without a hit: top-dose activity change, negative = inhibition, hits mostly inhibitors; Q9UIF8; further: on the % scale 0 is the no-effect control and ±100 the full control effect; nearly all actives have a fitted effect of over 60% in size
#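 BAZ2B (50 nM) with biotin-H3(5-23)K14Ac peptide (50 nM) in PBS pH 7.4, 0.01% Tween-20, preformed 30 min, then compound 30 min at room temperature; top concentration 110uM. AlphaScreen streptavidin donor/nickel chelate acceptor beads (10 ug/mL final), 20 min dark, signal read.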
# * hit, by the source's call; u = inconclusive; x = no result shown; [ ] = remark or other dose. Only some compounds are listed: those with a hit (about 12% of all), similar ones and a draw of the others. The call rests on the fitted dose curve; in most records, active means well fitted curve in the direction sought with a large enough effect; inconclusive means small, poorly fitted or top-dose-only effect, or another doubt; inactive means no such curve, though single readings can be large; an effect the other way counts as inactive or inconclusive. Potency means the concentration at half of the fitted maximal effect.
SMILES,HP1b binding inh,JMJD2A Tudor,L3MBTL1 block,G9a inh,Sfp PPTase inh,BAZ2B block
CC(C)(C)OC(=O)NCCCNc1ncnc2ccc(-c3ccc4c(c3)OCO4)cc12,x,-25%,x,x,x,x
CC1(C)O[C@@H]2O[C@H]([C@H](O)CO/N=C3/[C@H]4O[C@@H]4[C@@H](O)[C@H]4[C@H]3CCn3c(=O)n(-c5ccccc5)c(=O)n34)[C@@H](O)[C@@H]2O1,x,x,x,x,15%,x
C[C@@]12C(=O)N(CC3CC3)CC(=O)N1[C@H](C1CC1)[C@@H]1C(=O)N(c3ccccc3)C(=O)[C@@H]12,45%,-1%,-3%,-17%,15%,0%
COc1ccc(N=C2C(=O)Nc3c(C)cccc32)cc1,-7%,u,-4%,50µM*,9%,u
COC(=O)c1c(-c2cccs2)csc1NC(=O)COc1c(C)ccc(C)c1C,u,79µM*,x,1.4µM*,x,u
COC(=O)c1[nH]c(C)c(/C(O)=C2\C(=O)C(=O)N(CCCN3CCOCC3)C2c2ccccn2)c1C (configuration not stated),36%,u,-20%,u,50µM*,50µM*
CCCCCN1CN(S(=O)(=O)c2cccs2)c2nc3ccccc3nc21,25%,-20%,5%,28µM*,4%,-2%
COC(C(=O)Nc1ccc(Cl)cc1C)c1ccccc1 (configuration not stated),29%,-15%[57.1 µM],4%,8.9µM*,-5%,-9%
O=c1c2ccccc2cnn1Cc1n[nH]c(=S)n1-c1ccc(F)cc1,29%,6.3µM*,5%,7.9µM*,-16%,-18%
Cc1cccc(Cn2c(=O)n(CCC(=O)NCc3ccc4c(c3)OCO4)c(=O)c3sccc32)c1,44%,-1%,x,4%[59 µM],x,5%
CC(Nc1ccc(Cl)cc1)c1cc(Cl)ccc1O (configuration not stated),16%,-7%,-6%,43%[59 µM],-24%,-1%
CN1Cc2c(C(=O)OC(C)(C)C)ncn2-c2ccsc2C1=O,x,x,x,x,6%,x
CO/N=C\c1ccc(C(=O)N2[C@H](c3ccc(C)cc3)[C@@H](C)CC[C@H]2C(=O)OC)cc1,x,x,x,x,15%,x
O=C(NC(=S)Nc1ccc(S(=O)(=O)Nc2nccs2)cc1)c1cccnc1,-18%,-17%,4%,45µM*,-20%,u
CC(c1ccccc1)C(Cc1nc2ccccc2[nH]1)c1nc2ccccc2[nH]1 (configuration not stated),x,x,-5%,u,-2%,-25%
CC[C@]1(C(=O)OC)[C@H]2C(=O)N(Cc3ccccc3)C(=O)[C@H]2[C@H]2CN=C(SCc3ccc(C)cc3)N21,29%,-26%,4%,x,x,x
COc1cccc(NC(=O)CSC2=Nc3ccccc3N=C(c3ccc(F)cc3)C2)c1,0%[57 µM],-26%,x,-11%[59 µM],x,u
COc1ccc(C2Nc3ccccc3C(=O)N2Cc2ccco2)cc1COc1ccc(N)cc1 (configuration not stated),x,22µM*,x,x,x,x
COc1cc([N+](=O)[O-])ccc1NC(=O)CC1SC(=Nc2ccc(F)cc2)N(CCC2=CCCCC2)C1=O (configuration not stated),u,-35%[57.1 µM],-2%,50µM*,9%,u
CCc1cccc(-n2nnc(S(=O)(=O)c3ccc(OC)cc3)c2C)c1,27%,-8%,x,8%[59 µM],x,-16%
Clc1ccc(OCCN2CCCCC2)c(Cl)c1,45µM*,5.6µM*,x,11µM*,-16%,50µM*
CCOc1ccc(C(=O)C(c2ccccc2)N2CCOCC2)cc1 (configuration not stated),48%,-18%,-1%,6%[59 µM],-5%,-7%
Cc1ccc(-n2nnc3c(sc4nc(C)c(C)cc43)c2=O)cc1Cl,46%,-32%,x,-2%[59 µM],x,-1%
COc1ccc(O)c(C(=O)c2cnc3nc4ccccc4n3c2)c1,21%,-34%,-10%,32µM*,-5%,-7%
COc1ccc(Nc2nc(NCCN3CCOCC3)nc(Nc3ccc(OC)cc3)n2)cc1,-9%,u,x,u,-11%,45µM*
Cc1ccc(Nc2nc(COC(=O)COc3ccc(C=O)cc3)cs2)cc1,-1%,u,-8%,-13%[59 µM],-6%,-37%
